# Sampled rows, rich in hits. Any-hit rate of the full collection: about 4.7%.
# GDH-TPI counter-1 = GDH-TPI coupling enzyme inhibitors, primary screen, artefact control for M. tuberculosis FBA inhibitor project, biochemical, absorbance, full deck; GDH-TPI coupled enzyme counterscreen, NADH absorbance; inhibition, % at 4.8 µM; actives 1.2% (n = 360,000); AID 588335, 2011; in the data active = inhibition above about 30%;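 also: 0% = DMSO wells and 100% = wells lacking the enzyme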
# RecA intein inh = Mtb RecA intein splicing inhibitors, primary screen, biochemical, fluorescence, HTS; actives 0.75% (n = 290,000); cell-free RecA intein splicing; inhibition, % (test concentration not listed); in the data active = inhibition above about 30%;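 also: 0% = vehicle wells and 100% = reference inhibitor control wells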
# CCHFV vOTU inh = CCHFV vOTU protease inhibitors, primary screen, biochemical, Pep-AMC substrate, fluorescence; inhibition, % at 11.5 µM; actives 0.55% (n = 370,000); Crimean-Congo hemorrhagic fever virus L polyprotein viral ovarian tumor (vOTU) protease …; in the data active = inhibition above about 30%; also: 0% = vehicle wells with enzyme and 100% = no enzyme wells
# DUSP3 inh = VHR1 phosphatase inhibitors, primary screen, biochemical, absorbance, uHTS | inhibition, % at 13.3 µM | recombinant VHR phosphatase, pNPP absorbance | actives 0.52% (n = 290,000); in the data active = inhibition above about 50%
# Target sequence (P51452 whole entry, looked up): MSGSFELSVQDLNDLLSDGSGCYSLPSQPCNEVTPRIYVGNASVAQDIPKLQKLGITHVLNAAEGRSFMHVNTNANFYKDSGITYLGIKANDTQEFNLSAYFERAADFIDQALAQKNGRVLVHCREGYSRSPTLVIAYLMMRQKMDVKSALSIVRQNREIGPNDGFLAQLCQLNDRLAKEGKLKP
# SARS 3CLpro inh = SARS-CoV 3CLpro protease inhibitors, primary screen, biochemical, quenched FRET | Replicase polyprotein 1ab (Severe acute respiratory syndrome coronavirus), P0C6X7 | recombinant SARS-CoV 3CLpro, quenched FRET peptide cleavage | inhibition, % at 6 µM | actives 0.14% (n = 290,000); in the data active = inhibition above about 12%
# FBA Mtb inh = Mtb FBA enzyme inhibitors, primary screen, biochemical, fluorescence, strain H37Rv | Fructose-bisphosphate aldolase (Mycobacterium tuberculosis (strain ATCC 25618 / H37Rv)), … | actives 2.3% (n = 360,000) | inhibition, % at 1 µM | purified M. tuberculosis FBA, fluorescence read-out;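 also: 0% = vehicle and 100% = reference inhibitor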
# Target sequence (P9WQA3 whole entry, looked up): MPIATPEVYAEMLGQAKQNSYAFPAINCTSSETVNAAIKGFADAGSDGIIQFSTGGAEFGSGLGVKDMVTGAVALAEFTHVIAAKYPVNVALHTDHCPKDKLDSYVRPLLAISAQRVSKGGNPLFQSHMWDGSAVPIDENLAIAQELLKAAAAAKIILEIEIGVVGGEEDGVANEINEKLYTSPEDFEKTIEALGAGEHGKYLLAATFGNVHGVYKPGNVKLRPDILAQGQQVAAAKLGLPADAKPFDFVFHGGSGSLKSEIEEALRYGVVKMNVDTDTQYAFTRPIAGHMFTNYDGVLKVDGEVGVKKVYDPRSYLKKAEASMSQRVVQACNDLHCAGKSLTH
# Mtb FBA confirm = M. tuberculosis aldolase blockers, biochemical, fluorescence, strain H37Rv, confirmation. shares compounds with FBA Mtb inh. purified M. tuberculosis FBA, fluorescence read-out. inhibition, % at 1 µM. actives 78% (n = 5,600). AID 651616, 2012;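 also: 0% = vehicle wells and 100% = reference inhibitor wells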
# GDH-TPI counter-2 = GDH-TPI coupling enzyme inhibitors, artefact control for M. tuberculosis FBA inhibitor project, biochemical, fluorescence, high throughput | shares compounds with FBA Mtb inh | GDH-TPI coupled enzyme counterscreen | inhibition, % at 1 µM | actives 81% (n = 5,600) | AID 652141, 2013; in the data active = inhibition above about 10%
# * = called active by the depositor; . = no result shown; + = active, no number. Rule as the data show it, unless noted: active = inhibition above about 27%; inactive = the rest.
SMILES,GDH-TPI counter-1,RecA intein inh,CCHFV vOTU inh,DUSP3 inh,SARS 3CLpro inh,FBA Mtb inh,Mtb FBA confirm,GDH-TPI counter-2
Cc1c(C(=O)NCc2ccc(C#N)cc2)sc(=O)n1Cc1ccccn1,7.2,.,1.1,.,.,3.7,.,.
CCC(C)(C)C1CCC2(CC1)NC(=O)N(CC(=O)NCCc1ccc(OC)c(OC)c1)C2=O (configuration not stated),-5.7,.,9.3,.,.,-0.4,.,.
CC(=O)N1CCc2cc(S(=O)(=O)NCCC(=O)NCc3ccccc3)ccc21,.,.,-0.2,.,.,.,.,.
O=C(O)CC/C(=N/NC(=O)c1cn(-c2ccccc2)nc1-c1ccccc1)C(=O)O,2.3,3.1,-6.7,1.5,5.3,31.1*,65.8*,63.5*
CCc1ccc(-c2nc(SCC(=O)c3c(N)n(C)c(=O)n(C)c3=O)n[nH]2)cc1,2.6,.,4.1,.,.,29.2*,69.0*,55.8*
Cn1ccc2c(-c3ccc(C(C)(C)C)cc3)cc3c(c21)C1CCC3C1 (configuration not stated),.,.,8.1,.,.,2.6,.,.
CC[C@@H](C)[C@H](NC(=O)Cc1c(C)c2cc3c(C)coc3c(C)c2oc1=O)C(=O)O,7.1,-3.4,-15.2,3.0,-2.8,18.3,.,.
N#Cc1c(N2CCCCC2)nc(N)c2c(N)nc3c(c12)CC(CCl)O3 (configuration not stated),6.8,-3.7,-29.5,26.2,3.9,16.3,.,.
CC1CN(CCc2ccccc2)c2nc3c(c(=O)n(CC(N)=O)c(=O)n3C)n2C1 (configuration not stated),6.6,-3.0,4.0,46.6,-7.7,0.1,.,.
Cc1c(OCC(=O)N[C@H](C(=O)O)c2ccccc2)ccc2c3c(c(=O)oc12)CCCC3,10.8,-1.0,-15.0,20.6,2.8,30.7*,6.5,-3.9
CCOC(=O)COc1ccc(-c2nnc(-c3ccccc3)o2)cc1,7.0,-0.2,3.4,17.5,-0.6,58.9*,41.5*,34.7*
COCCNC(=O)Cc1c(C)c2c(cc(C)c3c(C(C)(C)C)coc32)oc1=O,12.1,3.8,-22.9,.,-0.5,42.5*,69.9*,65.3*
O=C(O)C1CCN(C(=O)CSc2nnc(-c3ccccc3)o2)CC1,6.6,.,-6.5,.,.,27.6*,71.2*,53.1*
OCCNc1nc(Nc2cccc(O)c2)nc2ccccc12,11.9,2.9,-3.4,0.8,-0.2,0.8,.,.
CN1CC=C2C(C#N)=C(N)C(C#N)(C#N)[C@H](c3cccc(Cl)c3)C2C1 (some centres not stated),12.4,-40.0,-37.0,2.6,8.5,28.5*,8.8,-0.5
O=S(=O)(Nc1ccc(-c2nc3ccccc3o2)cc1)c1ccccc1,42.7*,13.2,11.2,-5.0,4.1,86.6*,130.5*,110.0*
COc1ccc2oc(-c3ccccc3)c(C(=O)N(C)C)c2c1,9.6,2.9,-14.1,12.6,0.8,33.8*,119.6*,112.8*
Nc1ccc(S(=O)(=O)c2ccc(NC(=O)c3cccnc3)cc2)cc1,11.6,.,10.1,.,.,1.1,.,.
CN1c2ccccc2Oc2nnc(N3CCN(Cc4ccccc4)CC3)cc21,6.5,-14.8,-72.8,22.2,-5.2,57.0*,86.9*,82.3*
Cc1ccc(C(=O)NNc2c3ccccc3nc3ccccc23)cc1,22.8,-22.3,-26.0,-6.4,1.9,36.1*,96.9*,103.2*
CC(C)(C)c1ccc(C(=O)NCCc2ccccc2)cc1,5.5,0.2,10.0,-29.1,-2.7,27.1*,111.1*,93.4*
C=CCNC(=O)/C(C#N)=C/c1c(N2CCN(c3cccc(Cl)c3)CC2)nc2c(C)cccn2c1=O,-0.4,-25.1,-81.9,.,-0.7,62.3*,198.6*,171.7*
O=C(Nc1ccnn1C1CCN(C2CCOCC2)CC1)c1cccc(F)c1,-7.9,2.6,14.5,6.5,-3.9,0.5,.,.
CCOC(CCNC(=O)CCC(=O)Nc1ccc2nc(N3CCN(C)CC3)cc(C)c2c1)OCC,6.2,-1.6,-14.3,9.5,-2.0,18.8,.,.
CC(=O)Nc1ccc(-c2nc3cc(Cl)ccc3o2)cc1,20.8,1.7,-6.9,8.5,-3.0,29.5*,+,+
SMILES,GDH-TPI counter-1,RecA intein inh,CCHFV vOTU inh,DUSP3 inh,SARS 3CLpro inh,FBA Mtb inh,Mtb FBA confirm,GDH-TPI counter-2
CCc1ccccc1Cn1c(=O)oc2cccnc21,-7.3,-0.7,-7.3,14.4,-2.4,40.4*,41.4*,37.0*
CCOC(=O)N1CCN(C2=C(NS(=O)(=O)c3ccc(NC(C)=O)cc3)C(=O)c3ccccc3C2=O)CC1,5.1,1.8,-1.9,10.4,-2.5,-6.9,.,.
O=c1[nH]c2cc3c(cc2cc1CN(Cc1ccc2c(c1)OCO2)Cc1nnnn1CC1CCCO1)OCO3 (configuration not stated),23.8,-1.4,-22.0,25.5,2.2,39.7*,46.6*,39.6*
COC(=O)Cc1cc(=O)n2c(nc3ccccc32)[nH]1,13.7,0.2,-28.3,.,0.6,65.0*,34.7*,17.7*
CC1CCN(C(=O)C2CCN(S(=O)(=O)c3cccc4nsnc34)CC2)CC1,-3.9,2.7,-5.1,16.3,-0.7,0.4,.,.
CC(C)(C)NC(=O)C[C@H]1C[C@H](C(=O)N2CCOCC2)[C@@]2(C)c3[nH]c4cc(-c5ccco5)ccc4c3CCN2C1=O,4.5,.,.,.,.,31.0*,50.0*,45.5*
COC(=O)[C@H](Cc1ccccc1)N1CC=CS1(=O)=O,.,.,-10.1,.,.,.,.,.
O=C(Cn1c(-c2cncs2)nc2ccccc21)N1CCOCC1,.,.,-9.8,.,.,.,.,.
COCCn1cc(C(=O)N2CCN(C)CC2)c2c3ccccc3n(C)c2c1=O,0.6,0.1,-35.2,22.6,-2.9,42.3*,106.4*,62.1*
CCOC(=O)N1CCC(Nc2nc3ccccc3n3nnnc23)CC1,16.2,-1.7,-8.4,-7.5,3.9,35.3*,47.0*,40.3*
Cc1nc(-c2ccccc2)sc1-c1nc(-c2cccnc2)ncc1S(=O)(=O)c1ccccc1,14.8,12.4,.,22.6,-2.4,-8.9,.,.
Cc1cccc2cc(/C=N/Nc3ccc(C(=O)O)cc3)c(Cl)nc12,21.9,.,0.6,-7.7,4.7,5.1,.,.
O=C1c2ccccc2NC(c2ccccc2)N1CCCN1CCOCC1 (configuration not stated),8.8,-2.2,-68.5,-30.5,-3.1,48.3*,123.5*,107.5*
CC1(C)Oc2ccc3ccc(=O)oc3c2/C(=C/O)C1=O,20.3,-0.1,-21.1,16.5,-1.4,43.5*,153.5*,119.2*

# Screens as filed in PubChem BioAssay.
